Data: PubChem BioAssay (NCATS)
This is one part of the list. Inconclusive results are not listed. Activity calls are given as the source filed them. Calls come from the whole dose curve; as a rule, active = well fitted inhibition curve with a large enough effect; inconclusive = small, poorly fitted or top-dose-only effect; inactive = no such curve, though single readings can be large or run the other way.

Biological target: ATPase family AAA domain-containing protein 5 (Homo sapiens) (UniProt Q96QE3)
Sequence (Q96QE3 whole entry, looked up, the tested form may be a part): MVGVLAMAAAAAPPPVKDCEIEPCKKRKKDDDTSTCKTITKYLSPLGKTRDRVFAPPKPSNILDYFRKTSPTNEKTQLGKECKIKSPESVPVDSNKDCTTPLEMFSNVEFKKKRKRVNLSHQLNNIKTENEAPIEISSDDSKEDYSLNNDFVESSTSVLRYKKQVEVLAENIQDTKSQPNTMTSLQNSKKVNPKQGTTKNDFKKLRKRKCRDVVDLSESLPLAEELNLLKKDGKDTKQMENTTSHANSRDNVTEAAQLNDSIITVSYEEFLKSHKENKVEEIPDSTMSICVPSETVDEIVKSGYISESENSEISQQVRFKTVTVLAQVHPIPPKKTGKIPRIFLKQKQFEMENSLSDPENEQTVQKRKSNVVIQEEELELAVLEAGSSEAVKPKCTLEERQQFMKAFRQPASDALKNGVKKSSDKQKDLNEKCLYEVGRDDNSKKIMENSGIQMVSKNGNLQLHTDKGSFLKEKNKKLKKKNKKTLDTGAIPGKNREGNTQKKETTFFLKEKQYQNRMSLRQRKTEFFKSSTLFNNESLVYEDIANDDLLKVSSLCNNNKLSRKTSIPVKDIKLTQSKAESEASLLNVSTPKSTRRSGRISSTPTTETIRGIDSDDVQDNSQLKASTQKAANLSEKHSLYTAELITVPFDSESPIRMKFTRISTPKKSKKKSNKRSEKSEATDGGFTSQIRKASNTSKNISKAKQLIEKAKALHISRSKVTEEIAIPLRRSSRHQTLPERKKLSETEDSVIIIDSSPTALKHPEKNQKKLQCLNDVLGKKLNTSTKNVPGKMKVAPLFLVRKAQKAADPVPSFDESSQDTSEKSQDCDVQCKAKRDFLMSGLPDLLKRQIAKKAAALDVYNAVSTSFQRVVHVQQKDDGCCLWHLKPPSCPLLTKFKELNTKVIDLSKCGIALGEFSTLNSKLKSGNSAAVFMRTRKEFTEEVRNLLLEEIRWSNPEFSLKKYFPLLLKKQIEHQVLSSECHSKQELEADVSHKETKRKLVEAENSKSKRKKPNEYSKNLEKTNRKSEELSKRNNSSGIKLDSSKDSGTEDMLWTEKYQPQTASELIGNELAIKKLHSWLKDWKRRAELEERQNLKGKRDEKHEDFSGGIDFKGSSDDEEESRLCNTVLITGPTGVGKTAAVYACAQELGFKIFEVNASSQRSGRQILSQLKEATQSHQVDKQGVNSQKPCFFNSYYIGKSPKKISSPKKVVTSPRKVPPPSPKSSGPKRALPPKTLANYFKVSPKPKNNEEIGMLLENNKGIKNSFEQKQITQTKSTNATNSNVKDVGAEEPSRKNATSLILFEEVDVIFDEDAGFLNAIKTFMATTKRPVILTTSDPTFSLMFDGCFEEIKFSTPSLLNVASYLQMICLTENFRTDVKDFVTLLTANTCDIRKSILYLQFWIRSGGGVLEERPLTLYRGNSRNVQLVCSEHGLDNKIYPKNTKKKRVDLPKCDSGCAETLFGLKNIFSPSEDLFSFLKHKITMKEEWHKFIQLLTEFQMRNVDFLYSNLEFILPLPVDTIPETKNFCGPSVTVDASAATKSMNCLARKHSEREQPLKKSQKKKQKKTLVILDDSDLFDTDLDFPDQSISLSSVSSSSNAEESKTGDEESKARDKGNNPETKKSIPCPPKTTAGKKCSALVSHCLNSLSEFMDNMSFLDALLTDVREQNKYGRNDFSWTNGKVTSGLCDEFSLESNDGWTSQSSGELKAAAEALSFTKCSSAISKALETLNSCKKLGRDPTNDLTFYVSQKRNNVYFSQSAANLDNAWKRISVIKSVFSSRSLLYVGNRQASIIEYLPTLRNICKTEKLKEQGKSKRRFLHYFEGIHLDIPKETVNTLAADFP
Test: HTS assay for small molecules that inhibit ELG1-dependent DNA repair in human embryonic kidney (HEK293T) cells expressing luciferase-tagged ELG1: Hit Confirmation (AID 624248); note: nearly all actives have a fitted effect of over 55% in size
Conditions: HEK293T ELG1-luciferase levels, luminescence, cells co-treated with 5-fluorouridine; series mostly up to 46.1 µM
Source text: Cancer cells divide rapidly compared to normal cells in the body. During cell division, cancer cells need to duplicate their genome by DNA replication. The failure of genome duplication leads to cancer cells' death. Therefore, inhibitors of DNA replication could specifically kill cancer cells. Based on this concept, many chemotherapeutic agents were developed and have been used to treat cancer patients. However, there are a limited number of agents available in the clinical setting, and some of those that do exist have low efficacy and severe side effects. Therefore, if we can find the compounds that effectively block DNA replication either by directly damaging DNA or by inhibiting other cellular mechanisms, the options for cancer treatment will be broadened. With this in mind, we developed a quantitative high-throughput ELG1-luciferase reporter gene assay. Small molecules that specifically block ELG1 function in response to DNA damage can be identified by monitoring the suppression of luciferase activity. Since ELG1 defines a pathway for repairing DNA damage, agents blocking ELG1 function can be used to sensitize cancer cells to chemotherapeutic agents whose mechanism of action involves the induction of DNA damage.
NIH Molecular Libraries Probe Production Network [MLPCN]
NIH Chemical Genomics Center [NCGC]
Assay Provider: Kyungjae Myung, NHGRI, NIH
For genotoxicity screening, 2,000 cells in 4 uL/well were dispensed into white, solid-bottom 1536-well plates using a solenoid-based dispenser. Following transfer of 1 uL 5-Fluorouridine and 23 nL compound or DMSO vehicle by a pin tool, the plates were incubated 16 hr at 37 °C and 5% CO2. 5 ul ONE-Glo (Promega) was then added to each plate and following a 30 min incubation at room temperature, luciferase activity was quantified on a ViewLux CCD-based plate reader.
Potency is the fitted concentration of half-maximal effect.

SMILES	Potency
Cc1cc2oc(=O)cc(CN3CCN(S(=O)(=O)c4cccs4)CC3)c2cc1C(C)C	3.53 µM (active)
CCOC(=O)c1cccc(NC(=O)C2CCN(c3ncnc4c3nc3n4CCCCC3)CC2)c1	3.97 µM (active)
CN(C)c1ccnc2sc3c(=O)n(Cc4ccccc4)cnc3c12	4.45 µM (active)
CN(CC1CCCO1)S(=O)(=O)c1ccc(C(=O)Nc2ccc(F)cc2)cc1 (stereo unspecified)	9.96 µM (active)
Nc1nnc(SCC(=O)Nc2ccc3nc(SCC(=O)Nc4ccccc4)sc3c2)s1	0.888 µM (active)
COc1ccc(NC(=O)c2sc3nc(C)nc(N4CCN(c5ccccn5)CC4)c3c2C)c(OC)c1	3.97 µM (active)
Cc1ccc(Nc2nc(N3CCOCC3)nc(N3CCOCC3)n2)cc1Cl	1.99 µM (active)
CC12CCC(C(=O)N3CCN(c4ncccn4)CC3)(c3nc4ccccc4nc31)C2(C)C (stereo unspecified)	7.91 µM (active)
CC(=O)c1c(C)n(-c2ccc(C)cc2)c2ccc(O)cc12	inactive
COc1ccc(CSc2nc(N3CCOCC3)c3c(c2C#N)CC(C)(C)OC3)cc1	0.889 µM (active)
COc1ccc(-c2nn(-c3ccccc3)cc2/C=C\C(=O)N2CCOCC2)cc1[N+](=O)[O-]	1.41 µM (active)
CS(=O)(=O)c1ccc2nc(NC(=O)C3CCCCC3)sc2c1	6.28 µM (active)
Cc1ccc(C)c(S(=O)(=O)N2CCN(c3ncnc4sccc34)CC2)c1	4.99 µM (active)
Cc1ccccc1NC(=O)CSc1nc2ccc(Nc3nc(N4CCOCC4)nc(N4CCOCC4)n3)cc2s1	3.15 µM (active)
COc1ccc(NC(C)=O)cc1NC(=O)CN1CCN(C2c3ccccc3-c3ccccc32)CC1	2.81 µM (active)
Cc1ccc(N(Cc2ccc(C(=O)Nc3ccccc3C(=O)NCc3ccco3)cc2)S(C)(=O)=O)cc1C	6.28 µM (active)
COc1ccccc1C(=O)Nc1ccc(C)c(S(=O)(=O)N2CCCCC2)c1	14.1 µM (active)
OCCCNc1nccc(-c2cc(Nc3cccc(Cl)c3)ncn2)n1	0.792 µM (active)
CCc1ccc(N(CC)c2ncnc3nc[nH]c23)cc1	4.99 µM (active)
Clc1ccc2nc(-c3ccccc3)nc(C(Cl)Cl)c2c1	3.53 µM (active)
NC(=O)c1sc2nc3c(c(-c4ccccc4)c2c1N)CCC3	1.77 µM (active)
